# PubChem BioAssay AID2551 (National Center for Advancing Translational Sciences (NCATS), 2010)
# Screen size: about 310,000 compounds; about 17,000 (5.5%) were called active. Where a call stands in place of a potency, no number is given. Roughly 11% stayed inconclusive and do not appear here. The full list was thinned out, with actives kept by preference. Values without a mark were called inactive. The call rests on the fitted dose curve; in most records, active means well fitted inhibition curve with a large enough effect; inconclusive means small, poorly fitted or top-dose-only effect, or effect the other way; inactive means no such curve, though single readings can be large or run the other way.
# Target: Nuclear receptor ROR-gamma (Mus musculus) (UniProt P51450)
# Sequence (P51450 whole entry, looked up): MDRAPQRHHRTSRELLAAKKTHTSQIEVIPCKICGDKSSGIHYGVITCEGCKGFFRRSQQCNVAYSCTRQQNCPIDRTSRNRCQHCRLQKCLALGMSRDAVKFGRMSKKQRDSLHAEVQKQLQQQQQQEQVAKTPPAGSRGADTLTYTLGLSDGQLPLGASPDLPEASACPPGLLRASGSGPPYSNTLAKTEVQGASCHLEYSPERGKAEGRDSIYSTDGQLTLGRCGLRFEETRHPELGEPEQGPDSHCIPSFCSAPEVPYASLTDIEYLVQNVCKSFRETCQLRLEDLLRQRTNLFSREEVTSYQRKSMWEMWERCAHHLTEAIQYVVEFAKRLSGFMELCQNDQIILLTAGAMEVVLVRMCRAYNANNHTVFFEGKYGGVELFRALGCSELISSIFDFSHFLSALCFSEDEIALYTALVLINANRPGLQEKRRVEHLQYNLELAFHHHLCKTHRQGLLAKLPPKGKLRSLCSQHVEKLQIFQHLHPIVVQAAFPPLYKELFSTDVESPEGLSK
# Experiment: qHTS for inhibitors of ROR gamma transcriptional activity; further: nearly all actives have a fitted effect of over 60% in size
# Conditions: Drosophila S2 Gal4-RORgamma UAS-luciferase reporter, 20 h; series mostly up to 53.6 µM
# Outline: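 Schneider cells (Drosophila), stable Gal4 DBD–ROR gamma + UAS-luc; 1 hr cmpd preincubation; Cu2+ induction 700 uM final; 20 hr ambient; luminescence.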
# Potency means the concentration at half of the fitted maximal effect.
Compound,Potency,"activity change, negative = inhibition"
O=C(NCc1ccco1)/C(=C\c1cccc([N+](=O)[O-])c1)NC(=O)c1ccco1,inactive,
CC(=O)c1ccc(N2Cc3ccccc3C2)cc1,inactive,
OCCN1CCN(C(=S)c2ccc(-c3ccccc3)cc2)CC1,inactive,
COc1cc2ccccc2cc1C(=O)Nc1nc(C)c(C(C)=O)s1,inactive,
COC(=O)C1(C)CC1(c1ccccc1)c1ccccc1 (stereo not drawn),inactive,
COc1cccc(N2C(=O)CN(Cc3ccccc3)C2=S)c1,inactive,
Oc1c(CN2CCN(c3ccc(F)cc3)CC2)cc(Cl)c2cccnc12,0.562 µM (active),
Cc1cccc(N2CCN(c3ccc(NC(=O)/C=C\C(=O)O)cc3)CC2)c1,inactive,
COc1ccc(C2=NN(c3ccccc3)C(c3cccs3)C2)cc1 (stereo not drawn),inactive,
COc1cccc(NC(=S)N(Cc2ccc(C)cc2)Cc2ccccn2)c1,inactive,
COc1ccc(OCC(=O)NNC(=O)c2ccc(-c3ccccc3)cc2)cc1,inactive,
Cc1ccc(-n2[nH]c(C)c(/C=N/N3C(=O)c4cccc5cccc(c45)C3=O)c2=O)cc1,6.31 µM (active),
COc1ccc(C2CC(c3ccc([N+](=O)[O-])cc3)=NN2C(C)=O)cc1 (stereo not drawn),inactive,
CCOc1ccc(N/C=C/C(=O)c2cc(OC)c(OC)c(OC)c2)cc1,inactive,
CC(C)CC(=O)NC(=S)Nc1ccc(F)cc1F,inactive,
CCCc1nc(SCC(=O)Nc2ccc(S(=O)(=O)N(C)C)cc2)c2ccccc2n1,,7.51% [at 10 µM]
CCN(CC)c1ccc(/C=N/Nc2nc(C)cc(C)n2)c(O)c1,1.78 µM (active),
CC(C)CC(=O)Nc1nnc(S(=O)(=O)N(C)c2ccc(Cl)cc2)s1,inactive,
O=C(NNS(=O)(=O)Cc1ccccc1)c1ccc([N+](=O)[O-])cc1,inactive,
COC(=O)c1c(NC(=O)C2CC(C)=C(C)CC2C(=O)O)sc2c1CCCCC2 (stereo not drawn),inactive,
Cc1ccc(NC(=O)CSc2nn3c(=O)c(C)nnc3s2)cc1Cl,inactive,
COc1ccc(C(C(=O)NC2CCCCC2)N(C(=O)c2snc(C(N)=O)c2N)c2ccccc2OC)cc1 (stereo not drawn),inactive,
COc1cccc(C(=O)Nc2nnc(S(=O)(=O)N3CCOCC3)s2)c1,inactive,
Cc1cccc(C(=O)OCC(=O)NCC(C)C)c1O,inactive,
CC(=C/c1ccccc1)/C=N/NC(=O)c1cc(C)oc1C,7.08 µM (active),
Cc1cnc(NC(=O)CSc2c(Cl)cccc2Cl)s1,inactive,
O=C(CN(C(=O)c1nsc(Cl)c1Cl)c1cccc(F)c1)NC1CCCC1,inactive,
O=C(Nc1cccc(Cl)c1Cl)c1ccccc1NC(=O)C1CC=CCC1C(=O)O (stereo not drawn),inactive,
